Each structure is given as a SMILES string. Results filed as inconclusive are left out. Active and inactive are the calls of the source. How the source made its calls: active means hit-call score of the fitted dose curve at least 0.9, where 1 is the maximum; inconclusive means response in the unintended direction; inactive means score below 0.9.

This passage reports outcome results from PubChem BioAssay (EPA / NIEHS).

Glyceraldehyde-3-phosphate dehydrogenase (Homo sapiens), sequence (P04406 whole entry, looked up): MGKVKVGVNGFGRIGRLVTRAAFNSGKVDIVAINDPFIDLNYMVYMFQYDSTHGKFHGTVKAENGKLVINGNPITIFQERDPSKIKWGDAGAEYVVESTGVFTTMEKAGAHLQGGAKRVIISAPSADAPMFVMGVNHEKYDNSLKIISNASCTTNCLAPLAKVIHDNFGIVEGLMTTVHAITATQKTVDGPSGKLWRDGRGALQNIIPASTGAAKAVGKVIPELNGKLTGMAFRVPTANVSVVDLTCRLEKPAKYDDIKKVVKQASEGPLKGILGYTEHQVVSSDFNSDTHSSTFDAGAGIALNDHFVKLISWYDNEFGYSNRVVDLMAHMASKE

Read-out in the experiment: Glyceraldehyde-3-phosphate dehydrogenase (Homo sapiens) (UniProt P04406)
As to the kind of experiment: CLD_GAPDH_6hr: CellzDirect (CLD) Gene Expression Assay for Baseline Control (Glyceraldehyde 3-phosphate dehydrogenase) at 6 hours (AID 2283681). As to the method: CLD_6hr is a cell-based, multiplexed-readout assay that uses hepatocyte, a human liver primary cell, with measurements taken at 6 hours after chemical dosing in a 96-well plate.CLD_GAPDH_6hr is one of 16 assay component(s) measured or calculated from the CLD_6hr assay. It is designed to make measurements of mRNA induction, a form of inducible reporter, as detected with chemiluminescence signals by Quantitative Nuclease Protection Assay (qNPA) technology.Data from the assay component CLD_GAPDH_6hr was analyzed at the endpoint, CLD_GAPDH_6hr, in the positive analysis fitting direction relative to DMSO as the negative control and baseline of activity. Using a type of inducible reporter, gain-of-signal activity can be used to understand changes in the reporter gene as they relate to the gene GAPDH. Furthermore, this assay endpoint can be referred to as a secondary readout, because this assay has produced multiple assay endpoints where this one serves a background control function. To generalize the intended target to other relatable targets, this assay endpoint is annotated to the background measurement intended target family, where subfamily is baseline control.
Human hepatocyte cultures were treated daily for two consecutive days with fresh dosing solutions containing appropriate concentrations of the 320 ToxCast chemicals (chemical identities were blinded to CellzDirect and other ToxCast collaborators), vehicle control (0.2% DMSO), and positive control inducers as summarized in Table 1. Due to the large number of treatment groups and chemicals examined, the ToxCast chemicals were divided into two groups (spanning two independent cultures of hepatocytes from separate donor preparations (Hu778: ToxCast plates 1 and 2; Hu776: ToxCast plates 3 and 4). Each preparation of human hepatocyte cultures was treated with respective vehicle control, medium only control, set of six positive controls/reference chemicals for the five hepatic receptor pathways, and a subset of eight of the ToxCast chemicals (indoxacarb, pyrithiobac-sodium, norflurazon, cyhalofop-butyl, methomyl, thiram, acetochlor, and propiconazole). These replicate data, coupled with internal replicates designed within the blinded ToxCast chemical library, provided additional data to evaluate interindividual differences between hepatocyte preparations and their potential impact on chemical profiles.Cell morphology and integrity were evaluated using phase-contrast microscopy as an indicator of hepatocyte cell health (Tyson & Green, 1987). Cultures for each treatment group (i.e., media, vehicle [0.2% DMSO], positive control inducers [multiple concentrations], and the ToxCast chemicals [multiple concentrations]) were observed and cell morphology was assessed relative to vehicle control cultures at each harvest time point (0, 6, 24, or 48 h). […] Images were evaluated at the conclusion of the study to assess changes in cell integrity and account for the effects of chemical exposure on uncharacteristic changes in concentration-dependent gene expression profiles. The results from these determinations of apparent cytotoxicity were annotated (yes/no) alongside the corresponding qNPA data for reference.At the conclusion of each treatment period, hepatocyte cultures (96-well) were washed with 1 volume of HBSS, lysed by addition of 25 ul ArrayPlate lysis buffer (HTG, Tucson, AZ), and 70 ul/well of Denaturation Oil, denatured by incubation at 95C for 10 min, and frozen at approximately -70C until analysis by nuclease protection assay (qNPA) (Roberts et al., 2007). For qNPA analysis, cell lysates were thawed at 50C for approximately 30 min, qNPA probes were added, and samples were incubated at 95C for 10 min to begin the detection process by denaturing the target RNA, dissociating the duplexes and secondary structure hybridization. At the conclusion of the hybridization period, S1 nuclease reagent was added to each sample to digest all nonprotected nucleotides at 50C for 60-90 min. […]
With `CCC(CC)Nc1c([N+](=O)[O-])cc(C)c(C)c1[N+](=O)[O-]`, the result was inactive. As for `O=c1ccc(=O)[nH][nH]1`, the outcome was inactive. As for `N#CSCSC#N`, the compound was called inactive. `CNC(=O)ON=C(C)SC`: the call was inactive. For the compound `COP(=O)(OC)C(O)C(Cl)(Cl)Cl` (stereo not given), the compound was called inactive. The result for `CCCCOC(=O)c1ccccc1C(=O)O` reads “inactive”; that for `Nc1c(Cl)cc([N+](=O)[O-])cc1Cl`, “inactive”; that for `CNC(=O)ON=C(SC)C(=O)N(C)C`, “inactive”.

For `CCCCOC(=O)[C@@H](C)Oc1ccc(Oc2ccc(C#N)cc2F)cc1`, the call was inactive. As to `CC(=NC#N)N(C)Cc1ccc(Cl)nc1`, the result was inactive. Regarding `CC(C)[C@H](C(=O)O[C@H](C#N)c1cccc(Oc2ccccc2)c1)c1ccc(Cl)cc1`, the call was inactive. The result for `CCc1cccc(C)c1N(C(=O)CCl)C(C)COC` (stereo not given) reads “inactive”. Regarding `CC1=NNC(=O)N(/N=C/c2cccnc2)C1`, the outcome was inactive. For `CCCSP(=O)(OCC)SCCC`, the result was inactive. As to `COP(=O)(NC(C)=O)SC` (stereo not given), the outcome was inactive. With `CCc1cnc(C2=NC(C)(C(C)C)C(=O)N2)c(C(=O)O)c1` (stereo not given), the compound was classed as inactive. As for `Cc1nn(-c2cc(NS(C)(=O)=O)c(Cl)cc2Cl)c(=O)n1C(F)F`, the outcome was inactive. The result for `CCOP(=O)(OCC)Oc1cc(C)nc(C(C)C)n1` reads “inactive”; that for `C#CCC1=C(C)C(OC(=O)C2C(C=C(C)C)C2(C)C)CC1=O` (stereo not given), “inactive”.

`CSC1=N[C@@](C)(c2ccccc2)C(=O)N1Nc1ccccc1`: the call was inactive. The result for `CSc1nnc(C(C)(C)C)c(=O)n1N` reads “inactive”; that for `CN(C)NC(=O)CCC(=O)O`, “inactive”; that for `CCc1cccc(CC)c1N(COC)C(=O)CCl`, “inactive”. For the compound `CCCOc1nn(C(=O)NS(=O)(=O)c2ccccc2C(=O)OC)c(=O)n1C`, the compound was classed as inactive. Consider `Nc1nc(N)nc(NC2CC2)n1`, for which the compound was classed as inactive. Turning to `CC(C1CC1)C(O)(Cn1cncn1)c1ccc(Cl)cc1` (stereo not given), the compound was classed as inactive.

As for `CCOP(=S)(Oc1cnc(C(C)(C)C)nc1)OC(C)C` (stereo not given), the result was inactive. The result for `COP(=O)(OC)OC(Br)C(Cl)(Cl)Br` (stereo not given) reads “inactive”. The result for `CCC(=NOC/C=C/Cl)C1=C(O)CC(C2CCOCC2)CC1=O` (stereo not given) reads “inactive”.

For `CCOC(=O)COc1cc(-c2nn(C)c(OC(F)F)c2Cl)c(F)cc1Cl`, the result was inactive. On to `CCOP(=O)(SC(C)CC)N1CCSC1=O` (stereo not given), for which the compound was called inactive.

With `CCOP(=S)(OCC)Oc1cc(C)nc(C(C)C)n1`, the outcome was inactive. With `CCCCN(CC)c1c([N+](=O)[O-])cc(C(F)(F)F)cc1[N+](=O)[O-]`, the compound was called inactive. As to `CCCOCC(=Nc1ccc(Cl)cc1C(F)(F)F)n1ccnc1`, the outcome was inactive. As for `O=[N+]([O-])c1cc(C(F)(F)F)c(Cl)c([N+](=O)[O-])c1Nc1ncc(C(F)(F)F)cc1Cl`, the outcome was inactive. Regarding `CCOP(=S)(OCC)OC(Cl)C(Cl)(Cl)Cl` (stereo not given), the outcome was inactive. The result for `CC1(C(=O)Nc2ccc(O)c(Cl)c2Cl)CCCCC1` reads “inactive”. In the case of `CC(C)=CC1C(C(=O)OCN2C(=O)C3=C(CCCC3)C2=O)C1(C)C` (stereo not given), the outcome was inactive. Regarding `Cc1ccn2nc(S(=O)(=O)Nc3c(F)cccc3F)nc2n1`, the compound was called inactive. In the case of `CC(Oc1cccc(Cl)c1)C(=O)O` (stereo not given), the outcome was inactive.
